Bioassay records as filed in PubChem BioAssay.
CHX counter = counter-screen hit for Shiga toxin inhibitors, cycloheximide; cell reporter, cycloheximide protein synthesis inhibition counterscreen; max response, %; hit rate 12% among 300,000; in the data active = max response mostly above about 13%, no sharp cut-off; inactive = mostly below about 14%; also: read at 38.3 µM for the half of the compounds with a filed dose
Pf growth 48h = P. falciparum growth inhibition at 48 hours (one generation). P. falciparum luciferase growth in erythrocytes, 48 h. Potency, µM (series often up to 28.7 µM), usual class: inhibitors. hit rate 5.9% among 310,000
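In quantitative HTS format, infected erythrocytes bearing luciferase-reporter parasites were treated for a single generation at 37 C. Luminescence after adding detection reagent served as the growth measure.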
Shiga inhibitor = blocks Shiga toxin action in Vero cells; hit rate 9.2% among 290,000; AID 2315; Vero cells, Shiga toxin protein synthesis inhibition reporter; inhibition, % at 38.7 µM; in the data active = inhibition mostly above about 28%, no sharp cut-off; inactive = mostly below about 43%
AMA1-RON2 inh = inhibitors of Plasmodium falciparum AMA1-RON2 interaction | AlphaScreen AMA1-biotinylated RON2 peptide binding | Potency, µM (titrated, usually from 58.2 µM), usual class: inhibitors | hit rate 0.2% among 360,000; also: nearly all actives have a fitted effect of over 45% in size
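AMA1 (3D7) with his tag at 25 nM final met compounds first, then biotinylated RON2 peptide at 25 nM; detection used donor plus acceptor beads, 10 µg/mL apiece, read by AlphaScreen after 30 min at room temperature.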
HCV inhibitor = inhibitors of hepatitis C virus infection; Huh7.5.1 HCVcc-Cre infection, luciferase reporter, 44 h; Potency, µM (series often up to 41.8 µM), most hits filed as inhibitors; hit rate 3.4% among 340,000
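A cell-based infection assay in which seeded cells (1,000 per well) receive test compound after 4 h, are inoculated with HCVcc-Cre at approximately 0.5 moi, and are incubated 44 h before luminescence detection.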
Pf growth 96h = P. falciparum growth inhibition at 96 hours. P. falciparum luciferase reporter growth, 96 h. hit rate 6.9% among 320,000. Potency, µM (highest dose often 28.7 µM), actives largely listed as inhibitors
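Parasite growth measured via integrated firefly luciferase reporter in P. falciparum. Infected erythrocytes at 2% hematocrit, 0.05% parasitemia final were treated 96 hours at 37 C under 5% CO2, and luminescence was read.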
HCV inh confirm = confirmation of hepatitis C virus inhibitors; shares compounds with HCV inhibitor; HCVcc-Cre infectious virus cell assay, luciferase, inhibition; Potency, µM (doses to about 41.8 µM), actives largely listed as inhibitors; hit rate 78% among 640; AID 720575; also: nearly all actives have a fitted effect of over 80% in size
HCV host tox = toxic to HCV host cells, flagging false HCV inhibitors; shares compounds with HCV inhibitor; HCV host cell line cytotoxicity counterscreen; hit rate 22% among 640; Potency, µM (series often up to 41.8 µM), usual class: inhibitors;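 also: 44 h compound exposure; nearly all actives have a fitted effect of over 55% in size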
A number is an active result; n = inactive; u = inconclusive; x = not tested or not shown. Shown are actives, neighbours in structure and some others; about 21% of the full set was active somewhere. Unless noted, calls follow the shape of the dose curve; as a rule, active = well fitted curve in the direction sought with a large enough effect; inconclusive = small, poorly fitted or top-dose-only effect, or another doubt; inactive = no such curve, though single readings can be large; an effect the other way counts as inactive or inconclusive.

SMILES	CHX counter	Pf growth 48h	Shiga inhibitor	AMA1-RON2 inh	HCV inhibitor	Pf growth 96h	HCV inh confirm	HCV host tox
COc1cccc(/C=C/C(=O)OCC(=O)Nc2nnc(-c3ccccc3)o2)c1	x	n	x	n	n	u	x	x
Oc1ccc(CN2CCN(c3ccccc3)CC2)c2cccnc12	n	7.4µM	n	n	7.9µM	n	7µM	22µM
CC1CCCCN1CCNc1nc(=S)[nH]c2ccccc12 (stereo not drawn)	n	n	n	n	3.5µM	2.3µM	n	n
O=C1/C(=C/C=C/c2ccccc2)Oc2c1ccc(O)c2CN1CCN(CCO)CC1	n	u	n	n	n	u	x	x
CC[n+]1c(/C=C2\Sc3ccccc3N2C)ccc2cccc(C)c21	n	u	n	n	2.8µM	n	2.5µM	2.5µM
